{"source": "PubChem BioAssay AID623891", "about": "(Vanderbilt Specialized Chemistry Center, 2012)", "target": "Metabotropic glutamate receptor 6 (Homo sapiens) (UniProt O15303)", "sequence (O15303 whole entry, looked up)": "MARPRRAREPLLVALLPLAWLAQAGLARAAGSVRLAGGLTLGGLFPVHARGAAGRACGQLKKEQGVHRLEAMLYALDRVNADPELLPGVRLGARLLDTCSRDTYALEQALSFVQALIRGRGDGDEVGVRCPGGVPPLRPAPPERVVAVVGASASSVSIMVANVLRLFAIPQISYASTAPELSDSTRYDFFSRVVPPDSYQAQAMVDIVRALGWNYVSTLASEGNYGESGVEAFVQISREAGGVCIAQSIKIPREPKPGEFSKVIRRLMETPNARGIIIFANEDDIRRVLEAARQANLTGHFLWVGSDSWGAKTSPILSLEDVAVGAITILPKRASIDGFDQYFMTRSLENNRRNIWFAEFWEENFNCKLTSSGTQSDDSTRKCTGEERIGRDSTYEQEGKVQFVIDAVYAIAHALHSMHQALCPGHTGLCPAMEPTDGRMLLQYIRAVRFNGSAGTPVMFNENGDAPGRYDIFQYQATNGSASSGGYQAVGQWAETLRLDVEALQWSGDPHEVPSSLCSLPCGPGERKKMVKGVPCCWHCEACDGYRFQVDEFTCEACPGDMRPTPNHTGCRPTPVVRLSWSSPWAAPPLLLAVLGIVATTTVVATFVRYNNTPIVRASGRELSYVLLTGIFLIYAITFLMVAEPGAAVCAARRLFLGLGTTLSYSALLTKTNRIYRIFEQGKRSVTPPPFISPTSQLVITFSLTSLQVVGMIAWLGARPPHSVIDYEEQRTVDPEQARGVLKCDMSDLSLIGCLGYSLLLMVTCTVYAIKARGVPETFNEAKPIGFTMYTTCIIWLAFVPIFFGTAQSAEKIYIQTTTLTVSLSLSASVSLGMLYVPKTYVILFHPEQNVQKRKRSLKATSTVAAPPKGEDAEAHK", "test": "mGlu6 glutamate response modulation check – cell-based, human, thallium flux, selectivity assay for mGlu4 lead optimization, profiling panel (AID 623891)", "conditions": "mGlu6 cells, glutamate CRC fold shift, at 10 µM", "note": "Calls of active or inactive are those of the source.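 How the source made its calls: active means fold shift of 2 or more as potentiator, or 0.5 or less as blocker, so actives lie on both sides; inactive means fold shift between 0.5 and 2.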"}
{"compound": "O=C(Nc1cccc(Cl)c1)c1ccccn1", "values": [{"measurement": "fold shift", "result": "4.27 (active)"}]}
